Screens from PubChem BioAssay.
Cruzain noTriton: qHTS Assay for Promiscuous and Specific Inhibitors of Cruzain (without detergent) | purified cruzain, Z-FR-AMC fluorescence, no detergent | Potency, µM, most hits filed as inhibitors | actives 2.3% (n = 200,000) | AID 1476, 2009; note: nearly all actives have a fitted effect of over 40% in size
Target sequence (P25779 123-467 limits assumed): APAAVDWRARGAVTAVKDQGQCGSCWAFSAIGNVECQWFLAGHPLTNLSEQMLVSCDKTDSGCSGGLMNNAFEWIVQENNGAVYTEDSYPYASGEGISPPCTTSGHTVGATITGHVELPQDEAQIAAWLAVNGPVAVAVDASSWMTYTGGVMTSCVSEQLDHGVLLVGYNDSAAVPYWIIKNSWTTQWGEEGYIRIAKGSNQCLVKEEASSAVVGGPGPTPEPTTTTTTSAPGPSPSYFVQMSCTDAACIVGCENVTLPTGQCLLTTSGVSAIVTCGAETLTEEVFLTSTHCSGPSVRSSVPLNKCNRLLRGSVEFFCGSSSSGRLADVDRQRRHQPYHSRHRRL
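Detergent-free condition (0.00005% Triton X-100) in acetate buffer pH 5.5 with DTT. 1.5 nM enzyme and compound were pre-mixed 15 min, then 2 uM Z-FR-AMC substrate added; reaction progress from fluorescence change between first and third reads (60 s).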
Cruzain inh Det: qHTS Assay for Promiscuous and Specific Inhibitors of Cruzain (with detergent) | Potency, µM, hits mostly inhibitors | Cruzipain (Trypanosoma cruzi), P25779 | actives 0.43% (n = 200,000) | purified cruzain, Z-FR-AMC fluorescence, 0.01% Triton; note: nearly all actives have a fitted effect of over 40% in size
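Compounds were screened in titration against cruzain (1.5 nM) with 0.01% Triton X-100 to counter colloidal aggregation. Activity was the AMC fluorescence increase over 60 s after adding 2 uM Z-FR-AMC at pH 5.5.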
A number is an active result; – = inactive; ? = inconclusive; ! = not confirmed by another sample. A selection: hits, their analogues and other compounds. The true share with any hit is near 2.6%. Calls come from the whole dose curve; as a rule, active = well fitted curve in the direction sought with a large enough effect; inconclusive = small, poorly fitted or top-dose-only effect, or another doubt; inactive = no such curve, though single readings can be large; an effect the other way counts as inactive or inconclusive.

SMILES	Cruzain noTriton	Cruzain inh Det
CC(C)(C)C(=O)Cn1c(=O)n(CCCCCC(=O)NCc2ccccc2Cl)c(=O)c2sccc21	–	–
Cc1ccc2ccc3cc(C(=O)N4CCN(c5ccccc5F)CC4)nc3c2[nH]1	–	–
O=C(Nc1ccc(F)cc1)c1sc2cc(C(F)(F)F)cnc2c1-c1cccs1	25µM	–
COC(=O)c1sccc1S(=O)(=O)N1CCN(c2ccc(C)cc2C)CC1	–	–
O=C(Nc1nnc(CCS(=O)(=O)c2ccc3ccccc3c2)s1)c1ccc([N+](=O)[O-])cc1	12.6µM	–
Cc1noc(C)c1C(=O)N1CCC[C@@]2(CCN(C(=O)NC(C)C)C2)C1	–	–
CCc1cccc(-n2nnc(-c3nsc(NC(=O)c4cccc(OC)c4)n3)c2C)c1	–	–
O=S(=O)(Nc1ccc(N2CCOCC2)cc1)c1ccc2ccccc2c1	–	–
O=C(CSc1ccc2ccccc2n1)Nc1nsc(-c2ccc(Cl)cc2)n1	31.6µM!	–
CN1C(=O)C(C)(C)c2cc(S(=O)(=O)N3CCCC3C(=O)Nc3ccc(F)cc3)ccc21 (configuration not stated)	–	–
CCN(CC)c1ccc(/C=N/NC(=O)c2cccc(S(=O)(=O)Nc3ccccc3OC)c2)c(O)c1	20µM	–
COc1cc2c(cc1NC(=O)CSc1nc3ccccc3[nH]1)oc1ccccc12	25.1µM	–
O=C(CCn1c(=O)c2cccn2c2cccnc21)Nc1ccccc1C(F)(F)F	–	–
CCN1CCN(c2ccc(NC(=O)Cc3ccccc3)cc2)CC1	–	–
O=C(COC(=O)c1cc(-c2cccs2)nc2ccccc12)NCc1ccco1	–	25µM
Cc1cccc(-n2c3nc(=O)[nH]c(=O)c-3cc3c(Cl)cccc32)c1C	–	–
Cc1ccc(-c2csc(/C(C#N)=C/Nc3ccccc3SC(F)(F)F)n2)cc1	10µM	–
CC(C)COc1ccc(C(=O)N(Cc2cccc(F)c2)C2CCS(=O)(=O)C2)cc1 (configuration not stated)	?	–
CC(=O)Nc1ccc(NC(=O)c2ccc(COc3ccc4c(C)cc(=O)oc4c3)cc2)cc1	–	–
COc1cc(/C=C2/C(=N)N3C=CSC3=NC2=O)ccc1OCCCOc1ccccc1C	–	–
Cc1cccc(NC(=O)C2CCC(CNS(=O)(=O)c3ccc(Br)s3)CC2)c1 (configuration not stated)	–	–
OC1CCN(c2c3c(nc4cc(-c5cccc(F)c5)nn24)CCCC3)CC1	–	–
CC1=C(C(=O)OCc2ccc(C)cc2)C(c2ccccc2C(F)(F)F)CC(=O)N1 (configuration not stated)	–	–
Cc1nn(C)c(C)c1S(=O)(=O)N(CC(=O)NCCc1ccccc1)c1ccc(C(C)C)cc1	?	–
CCOc1ccc(S(=O)(=O)N2CCN(c3cc(Cl)ccc3Cl)CC2)c2ccccc12	10µM	–
SMILES	Cruzain noTriton	Cruzain inh Det
COc1ccc(NC(=O)CN2C(=O)C3(SCC(=O)N3c3ccccc3)c3ccccc32)cc1Cl (configuration not stated)	20µM	–
O=C(NCc1ccc(-c2nc3ccccc3s2)cc1)c1ccc(Br)o1	?	–
Cc1ccc(C)c(C(=N)c2ccccc2Cc2ccccc2)c1	–	–
COc1cc(CN(C(=O)COc2ccc(F)cc2)c2ccccn2)cc(OC)c1OC	–	–
Nc1nc(NCc2ccccc2)nc(Nc2ccc(F)cc2)c1[N+](=O)[O-]	7.9µM	–
COc1ccccc1-c1noc(-c2ccc(N(C)Cc3ccccc3)c([N+](=O)[O-])c2)n1	–	–
Cc1sc(NC(=O)c2ccc(OCC(C)C)cc2)c(C(N)=O)c1-c1ccc(Cl)cc1Cl	10µM	?
CSCCC(NC(=O)c1ccc(Cl)cc1)C(=O)OCC(=O)Nc1cc(Cl)ccc1C (configuration not stated)	?	22µM
O=C(O)c1cc2c(cc1S(=O)(=O)O)[C@H]1[C@@H](C3[C@H]2[C@@]2(Cl)C(Cl)=C(Cl)C3(Cl)C2(Cl)Cl)[C@]2(Cl)C(Cl)=C(Cl)C1(Cl)C2(Cl)Cl (some centres not stated)	–	–
COc1cc2c(cc1NC(=O)CSc1nccn1C)oc1ccccc12	–	–
Cc1ccccc1C(=O)NNC(=O)c1ccc(F)cc1	–	–
CCOc1ccc(NC(=O)Cn2c(=O)n(Cc3ccc(C(=O)NCc4ccc5c(c4)OCO5)cc3)c(=O)c3ccccc32)cc1	?	–
N#Cc1c[nH]n2c(NC3CCCC3)c(-c3cccc(Br)c3)nc12	?	–
CC(=O)c1ccc(NC(=O)c2ccc(-c3nc(COc4ccc(C)cc4)c(C)o3)cc2)cc1	1µM	–
CCCCC/C=C\C/C=C\C[C@H](O)/C=C/C=C\CCCC(=O)O	–	–
O[C@H](CN1CC1)[C@@H](O)CN1CC1	–	–
COc1ccc2c(c1)CCc1sc(NC(=O)c3ccc(C)cc3)nc1-2	–	–
O=C(Oc1ccc2ccccc2c1)c1cncc(Br)c1	?	–
COc1ccc(C(=O)Nc2ccc3c(c2)Cc2ccccc2-3)cc1	10µM	–
COc1cc(OC)c(NC(c2nnc(-c3ccccc3)o2)c2ccc(F)cc2Cl)cc1Cl (configuration not stated)	–	–
Cc1cc(C)n(CCc2nc3c4ccccc4nc(N4CCN(c5cccc(C)c5C)CC4)n3n2)n1	–	–
COCCNc1nc(-c2cccc(OC)c2)nc2ccccc12	–	–
CCCn1c(COc2cccc(C)c2)nc2ccccc21	–	–
CCOC(=O)c1c(C)[nH]c(C(=O)COC(=O)CCS(=O)(=O)c2ccc(C)cc2)c1C	–	?
S=C(Nc1ccccc1)Nc1ccccc1C#Cc1ccccc1	–	–
SMILES	Cruzain noTriton	Cruzain inh Det
N=C1SC(c2ccccc2)C(=O)N1c1ncc(Cc2ccccc2)s1 (configuration not stated)	7.9µM	–
O=P1(O)Oc2c(c(-c3ccccc3)cc3ccc4ccccc4c23)-c2c(-c3ccccc3)cc3ccc4ccccc4c3c2O1	–	25.1µM
Cc1ccc(O)c(/C=N/NC(=O)c2[nH]ncc2Br)c1	–	–
O=C(Nc1cccc2cccnc12)c1cccc2ccccc12	–	–
COc1ccc(OC)c(NC(=O)CC2SC(=Nc3ccc(F)cc3)N(CCC3=CCCCC3)C2=O)c1 (configuration not stated)	20µM	–
CCc1nc2cccnc2n1-c1ccc(CC(=O)Nc2ccc(C)cc2)cc1	–	–
CCN(CC)CCCCn1c(-c2ccccc2)nc2c(NCCOC)nc(C)nc21	–	–
COc1ccccc1NS(=O)(=O)c1cc(NC(=O)Nc2ccccc2)ccc1N1CCCCC1	3.2µM	–
COc1ccc(-c2nc(CNC(=O)NC3CCCCC3)c(C)o2)cc1	–	–
CCc1ccc(N2CC(c3nnc(NC(=O)c4ccco4)s3)CC2=O)cc1 (configuration not stated)	–	–
O=C(O)c1ccc(Cc2ccccc2C(=O)O)cc1	–	–
O=C(NC(=S)Nc1ccccc1N1CCCCC1)c1ccc(-c2cccc([N+](=O)[O-])c2)o1	5.01µM	–
Cc1ccc(S(=O)(=O)NCC2CCC(C(=O)NCc3ccc(F)cc3)CC2)cc1 (configuration not stated)	–	–
CS(=O)(=O)Nc1nnc(SCC(=O)Nc2cccc([N+](=O)[O-])c2)s1	–	–
Cc1ccc2cc3cc(C(=O)N4CCN(c5ccc(Cl)cc5)CC4)oc3nc2c1	–	–
COc1ccc(CCN(C)CCCOc2ccc(S(=O)(=O)c3[nH]c4ccccc4c3C(C)C)cc2)cc1OC	–	–
O=C(Cc1ccccc1)NNC(=O)Nc1ccc(Cl)c(Cl)c1	–	–
CCc1ccccc1NC(=O)C1=CC(c2ccc3c(c2)OCO3)=NS(=O)(=O)N1C	–	–
